Results reported in PubChem BioAssay (NCI).
The panel holds about 79,000 compounds, 15% with a hit somewhere; the sample as a whole holds those more often. Cut-off read from the data, not from the text of the source: active = growth inhibition above about 70%; inactive = the rest.

Columns and labels:
[1] = NCI Yeast Anticancer Drug Screen. Data for the rad50 strain (AID 155);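 note: 0% = growth of vehicle-only cultures of the same strain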; settings: S. cerevisiae rad50 strain growth inhibition; at 50.0 µM; stronger effect = higher value
Summary of the method: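 Cells are treated with compound, grown, and their growth is then scored against vehicle-only cultures of the same repair-deficient yeast strain.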

[2] = NCI Yeast Anticancer Drug Screen. Data for the mec2-1 strain (AID 157); settings: S. cerevisiae mec2-1 strain, at 50.0 µM, stronger effect = higher value
Summary of the method: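 Mutant yeast (mec2-1) grown with compound; growth inhibition relative to vehicle control reported.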

[3] = NCI Yeast Anticancer Drug Screen. Data for the sgs1 mgt1 strain (AID 161);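 note: 0% = growth of cultures given vehicle only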; settings: S. cerevisiae sgs1 mgt1 strain, at 50.0 µM, stronger effect = higher value
Summary of the method: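 Yeast cells carrying a defined DNA-repair defect were exposed to test compounds. Growth inhibition was measured relative to vehicle-treated controls.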

[4] = NCI Yeast Anticancer Drug Screen. Data for the cln2 rad14 strain (AID 165);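 note: 0% = growth equal to vehicle treated cultures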; settings: S. cerevisiae cln2 rad14 strain, at 50.0 µM, stronger effect = higher value
Summary of the method: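 Readout is yeast growth inhibition versus vehicle-treated controls, using a strain with cln2 and rad14 alterations exposed to compound.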

[5] = NCI Yeast Anticancer Drug Screen. Data for the bub3 strain (AID 167); settings: S. cerevisiae bub3 mutant strain, at 50.0 µM, stronger effect = higher value
Summary of the method: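 Part of a panel of yeast mutants defective in DNA damage repair or cell cycle regulation. Each strain is grown with compound, and inhibition is calculated relative to solvent-treated cultures.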

[6] = NCI Yeast Anticancer Drug Screen. Data for the mlh1 rad18 strain (AID 175); settings: S. cerevisiae mlh1 rad18 strain growth inhibition; at 50.0 µM; stronger effect = higher value
Summary of the method: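 Genetically defined yeast (DNA repair-deficient) exposed to compounds; growth inhibition determined relative to vehicle.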

Measured: growth inhibition

[Cl][Co][Cl].[NH-]CCC[NH-].[NH-]CCC[NH-]
inactive: [1] 1.5% | [2] 21.3% | [3] 13.3% | [4] 10.2% | [5] -4.4% | [6] 16.7%

CC1(C)OS(=O)(=O)C=C1Br
inactive: [1] 16.7% | [2] -9.8% | [3] -4.15% | [4] -16% | [5] -8.4% | [6] -16.6%

C1CCN=C(N2CCCCCC2)CC1
inactive: [1] -16.9% | [2] -4.2% | [3] -5.8% | [4] -33% | [5] 13.6% | [6] -6.25%

COC(=O)C(C(=O)c1ccccc1)c1ccccc1 (configuration not stated)
inactive: [1] 30.6% | [2] 16.9% | [3] 9.5% | [4] 6.35% | [5] 8.4% | [6] 38.7%

Cc1ccc2nc(N(C)C)nc(N)c2c1
inactive: [1] -7.95% | [2] 2.05% | [3] -5.45% | [4] -7.85% | [5] -8.3% | [6] -6.2%

Cc1c(-c2ccccc2)[nH]c2cc(Cl)ccc2c1=O
inactive: [1] -28.9% | [2] 2.55% | [3] -16.4% | [4] 13% | [5] 16.9% | [6] -10.3%

CC1=CC2=C(C(N)=O)C(=O)OC2(C)C(c2ccccc2)C1 (configuration not stated)
inactive: [1] -19.9% | [2] -6.75% | [3] 4.65% | [4] 7% | [5] 1.85% | [6] 5.7%

CSCCCN(CCCSC)CCCSC
inactive: [1] -12.6% | [2] -12.9% | [3] -0.3% | [4] 5.5% | [5] 4.5% | [6] -26.6%

Cc1ccc(CCCC(N)=O)cc1
inactive: [1] 32.1% | [2] -0.15% | [3] 8.85% | [4] 4.1% | [5] -2.15% | [6] 2.55%

COC(=O)Cc1c(C(=O)OC)c(O)cc(O)c1C(=O)OC
inactive: [1] 5.85% | [2] 5.25% | [3] -10.2% | [4] -14.4% | [5] 12.3% | [6] -5.85%

O=c1[nH]c(=O)n(C2OC(CO)C(O)C2O)cc1OCCCc1ccccc1 (configuration not stated)
inactive: [1] -23.1% | [2] -1.8% | [3] 16.4% | [4] 31.2% | [5] -5.45% | [6] 8.75%

CC1(C)SCCNC1=O
inactive: [1] 3.35% | [2] 8.45% | [3] 8.8% | [4] 11.8% | [5] 15.8% | [6] 4.75%

Nc1cc(=S)nc(N)[nH]1
inactive: [1] 20.2% | [2] -6.75% | [3] 22.4% | [4] 9.55% | [5] 20.6% | [6] 28.9%

CNC(=O)NCCc1c[nH]c2ccccc12
inactive: [1] -35.9% | [2] -19.9% | [3] -49.1% | [4] -24.1% | [5] -26.7% | [6] -40.9%

O=C1CCC(C(=O)O)N1 (configuration not stated)
inactive: [1] -9.2% | [2] 4.7% | [3] -20.9% | [4] 1.15% | [5] 7.7% | [6] -7.8%

NC(CCc1ccc2c(c1)OCO2)C(=O)O (configuration not stated)
inactive: [1] 5.35% | [2] -11.8% | [3] -3.55% | [4] -47% | [5] -5.8% | [6] 22.9%

CC(=O)Nc1cc2cc(N=CN(C)C)ccc2oc1=O
inactive: [1] -24.9% | [2] -43.4% | [3] -16.4% | [4] -10.8% | [5] -18.1% | [6] -7.4%

CC(C)NC(=O)OCCN=c1c2ccccc2ccc2ccccc12
inactive: [1] 53.3% | [2] 49.8% | [3] 65.9% | [4] 22.7% | [5] 60.1% | [6] 38.9%

O=S(=O)(c1ccc(Cl)cc1)c1ccccc1C1=NCCN1
inactive: [1] -37.8% | [2] -44.9% | [3] -5.7% | [4] 6.3% | [5] -43.8% | [6] -23.8%

O=C1N(Cc2ccccc2)[C@H]2CS(=O)(=O)C[C@@H]2N1Cc1ccccc1
inactive: [1] 0.9% | [2] 4.1% | [3] 8.75% | [4] -10% | [5] 0.85% | [6] 12.7%

COC1CC(OC2C(C)OC(OC3C(C)OC(OC4C(O)CC(O[C@H]5CC[C@@]6(C)C(=CC[C@]7(O)[C@@H]6C[C@@H](OC(=O)/C=C/c6ccccc6)[C@@]6(C)[C@]7(O)CC[C@@]6(O)C(C)=O)C5)OC4C)CC3OC)CC2OC)OC(C)C1O (some centres not stated)
inactive: [1] -13.4% | [2] 7.95% | [3] -8.6% | [4] 16.2% | [5] -6.75% | [6] -53.8%

O=C1OC(=O)C2C1C1(Cl)CC2(Cl)C(Cl)=C1Cl (configuration not stated)
inactive: [1] -3.05% | [2] -31.8% | [3] 2% | [4] -30.8% | [5] -23.1% | [6] -18.6%

O=C(O)COc1cc([N+](=O)[O-])c(Cl)cc1Cl
inactive: [1] 7.75% | [2] -11.9% | [3] 18.6% | [4] 15.6% | [5] -1.4% | [6] 20.6%

COC(=O)c1ccc(C[P+](c2ccccc2)(c2ccccc2)c2ccccc2)cc1
inactive: [1] 15.5% | [2] 7.75% | [3] 44.3% | [4] 40.2% | [5] 0.95% | [6] 43.1%

CC(=O)CC(=O)NC(C)c1ccccc1 (configuration not stated)
inactive: [1] -4.05% | [2] -12.8% | [3] -4.65% | [4] -18.5% | [5] -7.3% | [6] 3.2%

O=C(O)C1CSC2(CCCC2)N1 (configuration not stated)
inactive: [1] 16.6% | [2] 4.15% | [3] 12.1% | [4] 4.35% | [5] 5.7% | [6] -1.6%

COC(=O)c1cocc1C(=O)OC
inactive: [1] -13.9% | [2] -7.25% | [3] -3.75% | [4] -2.8% | [5] -15.3% | [6] -15.9%

C=CCCCCCCCCC(=O)NCC1CCCCO1 (configuration not stated)
inactive: [1] 2.8% | [2] -0.5% | [3] 67.6% | [4] -1.35% | [5] 10.1% | [6] 58.1%

OC1COC(O)(CN2CCOCC2)C(O)C1O (configuration not stated)
inactive: [1] 14.2% | [2] 5.95% | [3] 10.6% | [4] 4.75% | [5] 18.1% | [6] 7.6%

CCOC(=O)NNC(=O)c1ccccc1N(C)C
inactive: [1] -12.4% | [2] -18.6% | [3] -7.05% | [4] -13.7% | [5] 25.1% | [6] -4.45%

CC(C)OP(=O)(OC(C)C)c1ccc2c(c1)OCCOCCOCCOCCO2
inactive: [1] -2.9% | [2] -11.3% | [3] 9.2% | [4] 4.2% | [5] -0.15% | [6] 21.4%

Cc1ccsc1/C=N/Nc1ncccn1
inactive: [1] 16.1% | [2] 10.7% | [3] 23.4% | [4] 3.7% | [5] 13.9% | [6] 24.1%

CCOC(=O)c1nc2ccccc2nc1Nc1ccc(F)cc1
inactive: [1] -2.35% | [2] -7.5% | [3] 1.75% | [4] 1.05% | [5] -21.1% | [6] -38%

Nc1cc2c(cc1Br)-c1ccccc1C2Br (configuration not stated)
inactive: [1] -6.35% | [2] -10.9% | [3] 3.7% | [4] 10.7% | [5] 1.25% | [6] 2.7%

CC(=O)C1CC(CCC2([N+](=O)[O-])CCC(C)(O)C(C(C)=O)C2)([N+](=O)[O-])CCC1(C)O (configuration not stated)
inactive: [1] 3.3% | [2] 5.05% | [3] 6.7% | [4] 2.6% | [5] 12.3% | [6] 20.6%

OCC1OC(n2c(SCc3ccccc3)nc3ccccc32)C(O)C1O (configuration not stated)
inactive: [1] -3.5% | [2] 1.45% | [3] -9.1% | [4] -11.9% | [5] 6.4% | [6] 0.1%

Cc1ccccc1NC(=O)Nc1ccc(Nc2ccccc2)cc1
inactive: [1] -6.5% | [2] 32.2% | [3] 9.95% | [4] -11.6% | [5] 5.95% | [6] 25.5%

O=C(NCc1ccc(Cl)c(Cl)c1)Nc1ccccc1F
inactive: [1] 11% | [2] 11.1% | [3] 6.1% | [4] 9.65% | [5] 20.4% | [6] 7.05%

Nc1cc(N)n(C2=NCCN2)n1
inactive: [1] -1.5% | [2] -27.5% | [3] 8% | [4] 11.1% | [5] 0% | [6] -13.3%

CCOC(=O)c1c(/C=N\Nc2ccccc2)nc2ccccc2c1-c1ccccc1
inactive: [1] 11.7% | [2] 0.6% | [3] -2.9% | [4] -6.5% | [5] -30.8% | [6] -7.4%

O=CC(O)C(O)C(O)C1CNC(=S)O1 (configuration not stated)
inactive: [1] 4.9% | [2] -14.7% | [3] -10.3% | [4] -2.25% | [5] 4.05% | [6] 6.9%

N#CC(C#N)=CNc1ccccc1
inactive: [1] 5.4% | [2] -8.95% | [3] 7.5% | [4] -20.9% | [5] 9.7% | [6] 4.6%
